Tau fluor counter = counter-screen for tau fibril formation inhibitors; tau K18 P301L Alexa594 fluorescence, heparin fibrillization; Potency, µM (highest dose often 57.7 µM); 280,000 compounds, 0.93% hits; further: nearly all actives have a fitted effect of over 55% in size
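Human tau K18 P301L (15 uM unlabeled, 0.24 uM Alexa 594-labeled) in 100 mM sodium acetate pH 7 with 20 uM heparin, 6 hr at 37 C. ThT 30 uM added, 1 hr ambient; Alexa 594 FP and total fluorescence read at 555/632 nm.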
Tau ThT inhib = blocks human tau fibril formation measured by thioflavin T. recombinant tau K18 P301L (four-repeat tau fragment), heparin-induced fibrillization, ThT fluorescence. Potency, µM (series often up to 57.4 µM), usual class: inhibitors. 270,000 compounds, 2.1% hits. AID 1460; further: nearly all actives have a fitted effect of over 55% in size
Target sequence (P10636 561-689 P618L limits assumed): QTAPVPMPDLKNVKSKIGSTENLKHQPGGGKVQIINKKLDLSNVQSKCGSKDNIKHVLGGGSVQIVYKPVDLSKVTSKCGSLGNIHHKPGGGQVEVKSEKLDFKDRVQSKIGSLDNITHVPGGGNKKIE
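K18 P301L tau (15 uM + 0.24 uM Alexa 594-tagged), heparin 20 uM, NaOAc pH 7, 6 h 37 C; ThT 30 uM, 1 h RT, ex 450/em 510 nm.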
FBPA coupling cs = counter-screen for Giardia aldolase inhibitors: coupling enzyme system | coupling enzyme system counterscreen, AmpLite Red fluorescence | AID 2472 | activity change, negative = inhibition, % at 58.2 µM, hits read low | 290,000 compounds, 0.67% hits; in the data active means activity change below about -30%
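Coupling enzymes only (glyceraldehyde-3-phosphate) + compound, at 57.5 uM final, 10 min RT; add substrate/coupling/AmpLite Red mix, 20 min RT; fluorescence ex 525/em 598 nm. Actives flag coupling-system interference.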
Tau fibril FP = blocks human tau fibril formation measured by polarization. P10636. K18 P301L tau heparin fibrillization, Alexa594 FP, 6 h. Potency, µM (top dose mostly 57.7 µM), usual class: inhibitors. 280,000 compounds, 0.39% hits; further: nearly all actives have a fitted effect of over 55% in size
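Steps: dispense K18 P301L tau (15 uM plus 0.24 uM Alexa 594 tracer, final) in pH 7 sodium acetate; add compound; add heparin (20 uM final); incubate 6 hr, 37 C; add ThT (30 uM final); after 1 hr ambient, read FP.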
Hits are given with their value; n = inactive; u = inconclusive; x = no result given; ! = not confirmed by another sample; [ ] = dose if it differs, or a comment. Shown are actives, neighbours in structure and some others; about 2.7% of the full set was active somewhere. Unless noted, the call rests on the fitted dose curve; in most records, active means well fitted curve in the direction sought with a large enough effect; inconclusive means small, poorly fitted or top-dose-only effect, or another doubt; inactive means no such curve, though single readings can be large; an effect the other way counts as inactive or inconclusive.

SMILES	Tau fluor counter	Tau ThT inhib	FBPA coupling cs	Tau fibril FP
CN(N=O)c1cc(O)ccc1O	u	11µM	x	u
COc1ccc(Cc2nccc3cc(OC)c(OC)cc23)cc1OC	n	u	-32!	n
C[C@]12CC[C@@H]3c4ccc(O)c(O)c4CC[C@H]3[C@@H]1CC[C@@H]2O	u	14µM	-47	u
CCCCC/C=C\C/C=C\C/C=C\C/C=C\CCCC(=O)Nc1ccc(O)cc1	14µM[quencher]	u	n	u
C=C1C(=O)O[C@H]2[C@H]1[C@H](OC(=O)CC(=O)O[C@@H]1C[C@@H](C)[C@@H]3C=CC(=O)[C@@]3(C)[C@H]3OC(=O)C(=C)[C@H]13)C[C@@H](C)[C@H]1C=CC(=O)[C@]12C	n	16µM	n	11µM
C=CCN1CCc2cccc3c2C1Cc1ccc(O)c(O)c1-3 (centres undefined)	14µM[quencher]	14µM	x	u
COc1ccc(CCn2c(NN=C3CCCCC3)nc3c2c(=O)[nH]c(=O)n3C)cc1	u	28µM	n	u
C[C@]12CC[C@@H]3c4cc(O)c(O)cc4CC[C@H]3[C@@H]1CC[C@@H]2O	u	u	n	n
COc1ccc(CCNc2nccn(-c3ccc(C)c(C)c3)c2=O)cc1OC	n	u	x	n
C[C@H](NC(=O)[C@@H](N)Cc1ccc(O)cc1)C(=O)NCC(=O)N(C)[C@@H](Cc1ccccc1)C(=O)NCCO	n	n	x	n
Nc1cncc(C(=O)O)c1	n	n	-31!	n
CC(C)=CCCN1CCC(NC(=O)C(O)(c2ccccc2)C2CCCC2)CC1 (centres undefined)	x	x	n	x
COc1ccc(C2=C(C(C)=O)Sc3nnc(-c4ccc(C)cc4)n3N2C(C)=O)cc1OC	u	u	x	n
COc1cc(-c2nc3ccc(Cl)cn3c2Nc2ccc3c(c2)OCCO3)ccc1O	10µM[quencher]	u	x	n
CN1C(=O)c2ccccc2Sc2ccc(NC(=O)c3ccc(C(F)(F)F)cc3)cc21	n	n	x	u
C=CC(C)(C)c1c2c(c(O)c3c(=O)c4ccc(O)c(O)c4oc13)C=CC(C)(C)O2	16µM[quencher]	u	n	u
N#CC(C#N)=Cc1ccc([N+](=O)[O-])c(O)c1	u	25µM	n	u
COc1cccc(CN2CCc3nc(N4CCN(c5ncccn5)CC4)ncc3C2)c1	n	u	x	n
CCCCC/C=C\C/C=C\C/C=C\C/C=C\CCCC(=O)NCc1ccoc1	n	22µM	n	u
CCOc1ccc(Nc2c(S(=O)(=O)c3ccc(C)cc3)cnc3ccc(F)cc23)cc1	n	u	x	n
O=c1oc(Cl)c(Cl)c2ccccc12	n	11µM	x	u
CCCCC/C=C\C/C=C\C/C=C\C/C=C\CCCC(=O)Nc1ccc(O)cc1C	u	u	n	n
COC(=O)CC1=C(C(=O)OC)C2(C(=O)Nc3c(C)cccc32)C(C#N)=C(N)O1 (centres undefined)	n	n	-38	n
O=C1NC(=O)N(Cc2ccco2)C(=O)/C1=C/C=C/c1ccco1	n	8.9µM	n	u
O=C1NC(=O)N(Cc2ccccc2)C(=O)/C1=C\C=C\c1ccco1	n	14µM	n	u
SMILES	Tau fluor counter	Tau ThT inhib	FBPA coupling cs	Tau fibril FP
O=C(Nc1ccc(N2CCOCC2)cc1)Nc1ccc2nsnc2c1	n	u	n	n[2.34 µM]
C(=C\c1ccccc1)/CN1CCN(CCOC(c2ccccc2)c2ccccc2)CC1	n	n	x	n
COc1ccc(CN2C(=O)CC(=O)NC2=O)cc1	n	25µM	n	u
CCC1CN2CCC1CC2C(Oc1cc2ccccc2c2ccccc12)c1ccnc2ccc(O)cc12 (centres undefined)	n[11.6 µM]	u	n	n[11.6 µM]
CC1=C2C(=CO[C@H](C)[C@H]2C)C(=O)C(C(=O)O)=C1O	n	u	n	n
CC(=O)C(O)C(c1ccccc1)c1c(O)c2ccccc2oc1=O (centres undefined)	x	x	n	x
COc1cc2[nH]c(=O)n(Cc3ccc(C(=O)N4CCN(c5ccc(Cl)cc5)CC4)cc3)c(=O)c2cc1OC	u	n	x	u
C=C1C(=O)O[C@@H]2C[C@@H](C)[C@@H]3C=CC(=O)[C@@]3(C)[C@@H](OC(=O)CC(=O)O[C@H]3[C@@H]4C(=C)C(=O)O[C@@H]4C[C@@H](C)[C@@H]4C=CC(=O)[C@]43C)[C@H]12	n	2.8µM	n	8.9µM
COc1ccc2c(c1O)-c1cccc3c1C(C2)N(C)CC3 (centres undefined)	n	u	x	u
CN1C(=O)/C(=C/C=C/c2ccco2)C(=O)NC1=S	u	x	n	u
CSCCOC(=O)COc1ccc(/C=N/NC(=O)c2c(Cl)cnn2C)cc1	n	u	n	n
C=C1C(=O)O[C@H]2C[C@@H](C)[C@@H]3C=CC(=O)[C@@]3(C)C[C@H]12	n	18µM	n	u
O=C1NC(=O)N(Cc2ccccc2)C(=O)/C1=C/N1CCCc2ccccc21	n	10µM	n	u
O=C(CCCCCCCCCCC(=O)NCc1cccnc1)NCc1cccnc1	n	u	n	n
COc1ccc(N2C(=O)CC(=O)NC2=O)cc1	n	u	n	n
CCOC(=O)c1c(/N=C/c2c(O)n(-c3ccccc3F)c(=S)[nH]c2=O)sc2c1CCCC2	n	22µM	-49	u
COc1ccc(CCNCc2ccc3c(c2)n(C)c(=O)n3C)cc1	n	n	x	n
Cc1ccc(NC(=O)Cn2c(=O)oc3cc(S(=O)(=O)N4CCCCCC4)ccc32)cc1Cl	n	n	x	u
O=C(CNC(=O)c1ccccc1)NCC(=O)OCC(=O)c1ccc([N+](=O)[O-])cc1	n	u	n	u
CC(=O)OCC1=C[C@H]2[C@@H]3C(C)(C)[C@]3(OC(=O)Cc3ccccc3)C[C@@H](C)[C@]2(O)[C@@H]2C=C(C)C(=O)[C@@]2(O)C1	x	x	n	x
O=c1[nH]c(=O)n(-c2ccc(Cl)cc2)c(O)c1C=Nc1ccc(S(=O)(=O)Nc2nccs2)cc1	n	n	n	n
O=C1C=CC(=O)C(Cl)=C1	u	11µM	n	16µM
CN1CCc2cc(O)cc3c2C1Cc1ccc(O)c(O)c1-3 (centres undefined)	18µM[quencher]	16µM	x	40µM
NNc1n[nH]c(=S)n1N	u	x	-62	u
COC(=O)[C@]1(C)CC[C@@]2(C)CC[C@@]3(C)C4=CC=C5C(=CC(=O)C(O)=C5C)[C@@]4(C)CC[C@@]3(C)C2C1 (some centres undefined)	u	28µM	n	u
SMILES	Tau fluor counter	Tau ThT inhib	FBPA coupling cs	Tau fibril FP
COC(=O)CCCc1[se]c2ccccc2c1I	n	u	n	n
Clc1cccc(/C=N\Nc2nccs2)c1	18µM[quencher]	u	n	n
CC1CC2OC2/C=C\C=C/C(=O)Cc2c(Cl)c(O)cc(O)c2C(=O)O1 (centres undefined)	n	u	n	n
Cc1ccc(-n2sc3ccccc3c2=O)cc1	n	32µM	n	u
N#CC(C#N)=Cc1ccc(C=C(C#N)C#N)cc1	n	20µM	n	u
O=C(CNC(=O)c1ccc(Br)cc1)NCC(=O)OCC(=O)c1ccc([N+](=O)[O-])cc1	n	28µM	n	u
NNC(=O)c1nn(-c2ccccc2)cc1O	n	u	n	n
CN1c2ccc([N+](=O)[O-])cc2CC2(C(=O)NC(=O)N(c3ccc(Br)cc3)C2=O)C1c1ccccc1 (centres undefined)	n	16µM	n	n

Screens deposited in PubChem by National Center for Advancing Translational Sciences (NCATS).
